In all, about 5,500 compounds went through this assay and about 2,000 (36%) were called active. Another 18% or so got no clear call; they are omitted. No stated cut-off is given here; in the data, active means normalized growth mostly below about 0.91 (no sharp cut-off); inconclusive means no clear call, values can overlap the other calls; inactive means mostly above about 0.92. This is one part of the list.
Test: chemical genetic growth profiling, strain panel (AID 1159580);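 further: tested at 20 µM; growth read once vehicle control cultures reached saturation at 30 °C; 1 = growth at the plate median or of vehicle wells; lower values mean less growth of the strain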
Settings: growth OD

Measured: normalized growth

O=C1[C@H](CCC(O)c2ccc(F)cc2)[C@@H](c2ccc(O)cc2)N1c1ccc(F)cc1 (some centres not stated)
inactive: S. cerevisiae deletion strains, locus YJR075W, strain HOC1, active compounds read low 0.986 | S. cerevisiae deletion strains, locus YKL009W, strain mrt4, active compounds read low 0.944 | S. cerevisiae deletion strains, locus YKL068W, active compounds read low 0.989 | S. cerevisiae deletion strains, locus YKL085W, strain MDH1 (second series), active compounds read low 0.983 | S. cerevisiae deletion strains, locus YKL085W, strain MDH1, active compounds read low 0.983 | S. cerevisiae deletion strains, locus YKL160W, strain elf1, active compounds read low 0.974 | S. cerevisiae deletion strains, locus YKL190W, strain CNB1, active compounds read low 0.995 | S. cerevisiae deletion strains, locus YKR001C, strain vps1, active compounds read low 0.968 | S. cerevisiae deletion strains, locus YKR026C, strain gcn3, active compounds read low 0.961 | S. cerevisiae deletion strains, locus YKR091W, strain srl3, active compounds read low 0.977 | S. cerevisiae deletion strains, locus YLL001W, strain dnm1, active compounds read low 0.937 | S. cerevisiae deletion strains, locus YLL026W, active compounds read low 0.977 | S. cerevisiae deletion strains, locus YLL041C, strain sdh2, active compounds read low 0.967 | S. cerevisiae deletion strains, locus YLR027C, strain aat2, active compounds read low 0.98 | S. cerevisiae deletion strains, locus YLR039C, strain RIC1, active compounds read low 0.995 | S. cerevisiae deletion strains, locus YLR058C, strain SHM2, active compounds read low 0.982 | S. cerevisiae deletion strains, locus YLR102C, strain apc9, active compounds read low 0.972 | S. cerevisiae deletion strains, locus YLR113W, strain HOG1, active compounds read low 1 | S. cerevisiae deletion strains, locus YLR221C, strain rsa3, active compounds read low 0.986 | S. cerevisiae deletion strains, locus YLR258W, strain gsy2, active compounds read low 0.972 | S. cerevisiae deletion strains, locus YLR262C, strain YPT6 (second series), active compounds read low 0.988 | S. cerevisiae deletion strains, locus YLR262C, strain YPT6, active compounds read low 0.978 | S. cerevisiae deletion strains, locus YLR268W, strain sec22, active compounds read low 0.96 | S. cerevisiae deletion strains, locus YLR320W, strain mms22, active compounds read low 0.975 | S. cerevisiae deletion strains, locus YLR330W, strain CHS5, active compounds read low 0.988 | S. cerevisiae deletion strains, locus YLR342W, strain FKS1 (second series), active compounds read low 1.01 | S. cerevisiae deletion strains, locus YLR342W, strain FKS1, active compounds read low 0.973 | S. cerevisiae deletion strains, locus YLR357W, strain rsc2, active compounds read low 0.978 | S. cerevisiae deletion strains, locus YLR370C, strain arc18, active compounds read low 0.967 | S. cerevisiae deletion strains, locus YLR371W, strain rom2, active compounds read low 0.971 | S. cerevisiae deletion strains, locus YLR384C, strain iki3, active compounds read low 0.976 | S. cerevisiae deletion strains, locus YLR418C, strain cdc73, active compounds read low 0.948 | S. cerevisiae deletion strains, locus YML016C, strain PPZ1, active compounds read low 0.989 | S. cerevisiae deletion strains, locus YML032C, strain rad52, active compounds read low 0.979 | S. cerevisiae deletion strains, locus YML120C, strain ndi1, active compounds read low 0.968 | S. cerevisiae deletion strains, locus YML124C, strain tub3, active compounds read low 0.977 | S. cerevisiae deletion strains, locus YMR058W, strain fet3, active compounds read low 0.977 | S. cerevisiae deletion strains, locus YMR078C, strain ctf18, active compounds read low 0.968 | S. cerevisiae deletion strains, locus YMR125W, strain sto1, active compounds read low 0.971 | S. cerevisiae deletion strains, locus YMR129W, active compounds read low 0.962 | S. cerevisiae deletion strains, locus YMR205C, strain PFK2, active compounds read low 0.944 | S. cerevisiae deletion strains, locus YMR223W, strain ubp8, active compounds read low 0.987 | S. cerevisiae deletion strains, locus YMR231W, strain pep5, active compounds read low 0.994 | S. cerevisiae deletion strains, locus YMR263W, strain SAP30, active compounds read low 0.997 | S. cerevisiae deletion strains, locus YMR307W, strain GAS1, active compounds read low 0.976 | S. cerevisiae deletion strains, locus YNL067W, strain RPL9B, active compounds read low 1 | S. cerevisiae deletion strains, locus YNL071W, strain lat1, active compounds read low 0.984 | S. cerevisiae deletion strains, locus YNL128W, strain TEP1, active compounds read low 0.994 | S. cerevisiae deletion strains, locus YNL153C, strain GIM3, active compounds read low 0.995 | S. cerevisiae deletion strains, locus YNL183C, strain NPR1, active compounds read low 0.961 | S. cerevisiae deletion strains, locus YNL209W, strain ssb2, active compounds read low 0.99 | S. cerevisiae deletion strains, locus YNL233W, strain BNI4, active compounds read low 0.984 | S. cerevisiae deletion strains, locus YNL248C, strain rpa49, active compounds read low 0.965 | S. cerevisiae deletion strains, locus YNL250W, strain rad50, active compounds read low 0.974 | S. cerevisiae deletion strains, locus YNL271C, strain bni1, active compounds read low 0.968 | S. cerevisiae deletion strains, locus YNL298W, strain CLA4, active compounds read low 0.961 | S. cerevisiae deletion strains, locus YNL307C, strain MCK1, active compounds read low 0.961 | S. cerevisiae deletion strains, locus YNL322C, strain KRE1 (second series), active compounds read low 0.971 | S. cerevisiae deletion strains, locus YNL322C, strain KRE1, active compounds read low 0.994 | S. cerevisiae deletion strains, locus YNR049C, strain mso1, active compounds read low 0.962 | S. cerevisiae deletion strains, locus YNR052C, strain pop2, active compounds read low 0.973 | S. cerevisiae deletion strains, locus YOL006C, strain TOP1, active compounds read low 0.908 | S. cerevisiae deletion strains, locus YOL012C, strain htz1 1.05 | S. cerevisiae deletion strains, locus YOL147C, strain pex11, active compounds read low 0.975 | S. cerevisiae deletion strains, locus YOR001W, strain rrp6, active compounds read low 0.967 | S. cerevisiae deletion strains, locus YOR061W, strain CKA2, active compounds read low 0.984 | S. cerevisiae deletion strains, locus YOR069W, strain VPS5, active compounds read low 0.987 | S. cerevisiae deletion strains, locus YOR070C, strain gyp1, active compounds read low 0.982 | S. cerevisiae deletion strains, locus YOR080W, strain dia2, active compounds read low 0.956 | S. cerevisiae deletion strains, locus YOR083W, strain WHI5, active compounds read low 0.967 | S. cerevisiae deletion strains, locus YOR106W, strain vam3, active compounds read low 0.918 | S. cerevisiae deletion strains, locus YOR136W, strain idh2, active compounds read low 0.979 | S. cerevisiae deletion strains, locus YOR144C, strain elg1, active compounds read low 0.968 | S. cerevisiae deletion strains, locus YOR184W, strain ser1, active compounds read low 0.972 | S. cerevisiae deletion strains, locus YOR231W, strain MKK1, active compounds read low 0.961 | S. cerevisiae deletion strains, locus YOR265W, strain rbl2, active compounds read low 0.976 | S. cerevisiae deletion strains, locus YOR270C, strain vph1, active compounds read low 0.801 | S. cerevisiae deletion strains, locus YOR290C, strain snf2, active compounds read low 0.987 | S. cerevisiae deletion strains, locus YOR316C, strain cot1, active compounds read low 0.966 | S. cerevisiae deletion strains, locus YPL051W, strain arl3, active compounds read low 0.991 | S. cerevisiae deletion strains, locus YPL055C, strain LGE1, active compounds read low 0.998 | S. cerevisiae deletion strains, locus YPL078C, strain atp4, active compounds read low 0.908 | S. cerevisiae deletion strains, locus YPL106C, strain sse1, active compounds read low 1 | S. cerevisiae deletion strains, locus YPL240C, strain hsp82, active compounds read low 0.994 | S. cerevisiae deletion strains, locus YPL241C, strain CIN2, active compounds read low 0.996 | S. cerevisiae deletion strains, locus YPL256C, strain CLN2, active compounds read low 0.97 | S. cerevisiae deletion strains, locus YPR119W, strain clb2, active compounds read low 0.984 | S. cerevisiae deletion strains, locus YPR141C, strain kar3, active compounds read low 0.956 | S. cerevisiae deletion strains, locus YPR163C, strain tif3, active compounds read low 0.962 | S. cerevisiae deletion strains, locus YPR167C, strain met16, active compounds read low 0.966 | S. cerevisiae deletion strains, strain wtn01, active compounds read low 0.971 | S. cerevisiae strains, strain wild type, active compounds read low 1.01
